# An excerpt weighted towards active compounds, which were near 0.68% of everything screened.
# RN4220 kill: S. aureus RN4220 growth inhibition; OD600, 16 h; inhibition, % (no concentration beside the values); 330,000 compounds, 0.33% hits; in the data active = inhibition above about 85%;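 note: plate controls were untreated cells for no effect and reference antibiotic for full effect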
# Mtb hypoxia inh: Mtb hypoxia fluorescent reporter inhibition; M. tuberculosis hypoxia-regulated fluorescent reporter, fluorescence; fluorescence inhibition, % (concentration not given with the values); 300,000 compounds, 0.1% hits; in the data active = fluorescence inhibition mostly above about 23%, no sharp cut-off; inactive = mostly below about 17%
# ugtP null kill: growth inhibition of S. aureus ugtP deletion strain; S. aureus RN4220 ugtP deletion, OD600 growth, 16 h; growth inhibition, % (no concentration beside the values); 330,000 compounds, 0.54% hits; in the data active = growth inhibition above about 68%;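 note: plate controls were untreated wells for no effect and antibiotic for full effect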
# The depositor's hits bear a star; / = no result given.
SMILES,RN4220 kill,Mtb hypoxia inh,ugtP null kill
Cc1nc2ccccc2n1N=Cc1ccc([N+](=O)[O-])o1,101*,/,100*
C[n+]1c(-c2ccccc2)c2cc(N)ccc2c2ccc(N)cc21,37,/,98*
Cc1ccc(S(=O)(=O)N2[C@@H](c3ccc(C(C)(C)C)cc3)C(C(=O)O)=CC[C@H]2c2ccc(C(C)C)cc2)cc1,97*,-1,88*
Clc1ccc2c(NN=Cc3cccc(Br)c3)ccnc2c1,101*,1,101*
c1ccc2c(c1)cc1ccc3cccc4ccc2c1c34,-8,11,44
CC(=O)c1nn(-c2ccc(Cl)cc2)cc1C(=O)c1ccc(C)cc1,-6,47*,-2
CCN1C(=O)C2C(c3ccc(-c4cccc(Cl)c4)c(OC)c3)N3CCC[C@@]3(C(=O)OC)C2C1=O (stereo not given in full),16,-2,-25
O=C(CCc1ccccc1)NNC(=S)NC(=O)c1ccccc1,40,4,9
Cc1c(CC(=O)N[C@@H](C)C(=O)O)c(=O)oc2c(C)c3occ(-c4ccccc4)c3cc12,94*,-3,100*
COC(=O)C1=C(c2cc3ccccc3o2)CC2CCC1N2C(=O)NCc1ccccc1 (stereo not given),0,11,8
Cc1ccc(N(C(=O)Nc2ccccc2)C2=NCC(C)S2)cc1 (stereo not given),5,-2,88*
CCOC(=O)C(=NNc1ccccc1)c1csc(Nc2ccccc2)n1,92*,-1,93*
O=C(Nc1cccc(NC(=O)c2cccs2)c1)c1ccc([N+](=O)[O-])o1,28,22,34
COc1ccc(OC)c(C2=CC(=O)CC(c3ccc4c(c3)OCO4)C2)c1 (stereo not given),8,-5,-12
COc1ccc2c(c1)C(=O)N1C3c4cc(OC)ccc4OCC3C(c3ccccc3)[C@]1(C)C(=O)N2 (stereo not given in full),-4,1,-24
O=C(CSc1ccc(F)cc1)N1CCC(c2nc3ccccc3s2)CC1,-2,/,12
Cc1cccc(CCN2C(N(C)C)=NCC2CC(C)C)c1 (stereo not given),6,4,-1
CC[n+]1c(/C=C/c2ccc(OC(C)=O)c(OC)c2)ccc2ccccc21,2,-3,8
CCOC(=O)C1=C(N)n2c(sc(=Cc3cccs3)c2=O)=C(C(=O)OCC)C1c1cccs1 (stereo not given),-4,/,0
Cc1ccc(-n2ncc3c(SCc4cccc(C)c4)ncnc32)cc1,-1,3,79
COc1ccc(Br)cc1C=NNc1ccc(S(=O)(=O)Nc2ccccc2C(=O)O)cc1[N+](=O)[O-],100*,11,99*
COC1C(OC(=O)c2ccc(C)[nH]2)C(O)C(Oc2ccc3c(O)c(NC(=O)c4ccc(O)c(CC=C(C)C)c4)c(=O)oc3c2Cl)OC1(C)C (stereo not given),94*,/,100*
CC(NC(=O)OCc1ccccc1)C(=O)NNC(=O)C(Cc1ccccc1)NC(=O)OC(C)(C)C (stereo not given),7,2,3
CCC(C)NC(=O)Cn1nc([N+](=O)[O-])c(Cl)c1C (stereo not given),-8,-7,-3
Cc1nc(Nc2ccc(Cl)cc2Cl)sc1C(=O)Nc1ccccc1,8,-20,-28
Cc1nnc(SCC(=O)NC2CCCCC2)s1,7,12,4
NC(N)=NS(=O)(=O)c1ccc(NC(=S)NC(=O)/C=C/c2ccc(F)cc2)cc1,2,5,2
CC1CCC(C(C)C)C(OC(=O)COC(=O)c2ccccc2N)C1 (stereo not given),-1,7,94*

# High-throughput results deposited in PubChem by ICCB-Longwood Screening Facility, Harvard Medical School.
